Whole data set: some 25,000 sequences, median “ln(normalized median fluorescence intensity)” near 6.7, cut for the highest 2% near 10. Only a selection was taken, and the highest values are over-represented in it overall.

The experiment deals with PfHDP1 homeodomain (GST-tagged). Put plainly: gcPBM binding intensity (ln(normalized median fluorescence intensity)); higher = stronger DNA binding. An outline of the steps: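 The highest Masliner-normalised natural-log median intensity across replicate spots of either probe orientation is reported as binding intensity. GST-tagged P. falciparum DNA-binding domains expressed in E. coli were applied for 1 h to an Agilent 4 × 180k array of primer-extended double-stranded 36-bp intergenic genomic probes plus negative controls, and bound protein was detected with Alexa488 anti-GST antibody and scanned at 488 nm.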
As for “AAAGAAATGAAATATACACACATACCTATATACATA [CACACA_site7817]”, the “gcPBM binding intensity (ln)” value is 6.63.
Then “GTTGTTATATAAAATTGTACATAAAAAACAAAATAT [XGTACX_site5313]”, with 6.8.
As for “TATATAATATATTAATGTACTTAAAATATATTCTAT [XGTACX_site1235]”, the “gcPBM binding intensity (ln)” value was determined as 6.16.
In the case of “AGAAAAAAAATGTATACACACAAATATAAAGAAGGA [CACACA_site3806]”, the “gcPBM binding intensity (ln)” value came out at 7.09.
As to “TTTAAATTTTAATATGCACACAAAATGTTATATTAA [CACACA_site8015]”, the “gcPBM binding intensity (ln)” value is 9.9.
In the case of “ATATAATTTATGTGCACACACTCCTATTTTTAGCTT [CACACA_site50]”, the “gcPBM binding intensity (ln)” value was determined as 11.3.
Then “ATTTTGTGCGCACACACATGCAAAAAGAAATATGAT [TGCATGCA_site261]”, with 10.5; and CCACGAGAATATATAGTGCATAATAATTTTTTTTTG, with 8.82; and “ACACATACACATTAGGTGCATATATTTCAATATTAC [GTGCAC_site9423]”, with 9.83.
To “GAACAATATATTTGCACACAAAAAATATATATTTAT [CACACA_site3317]” belongs 10.7; to “TGTAAATTATAACGTGCACACATATTTAAAATGAAA [CACACA_site8915]”, 9.88.
As to “TATATTAACAAAATGGTGCAATAATTTCTATATTAT [GTGCAC_site9857]”, the “gcPBM binding intensity (ln)” value is 10.5.
Then “ATATATATATATATTACACACATGTGCAATTAAAAT [CACACA_site1778]”, with 10.7.
To “CATTTATATAAAGAATGTACACACAGAAATGCACAC [XGTACX_site4718]” belongs 9.03; to “ATCTAAATTTTTCCATGTACATATACTTTTATGCAT [XGTACX_site2683]”, 7.08; to “GTTGCACAATGTTACACACACAATATATATCGTTAA [CACACA_site1275]”, 9.41.
Then “ATATAGTTTCACATGTGTACATAAAAATACACTTGT [XGTACX_site3339]”, with 6.59; and “ATAAAAAAAAATATTTGTACACATATTTATATATTA [XGTACX_site8147]”, with 6.56; and “GTCTCCTTTATTTTTGGTACAGATAAGATAAAAGGA [XGTACX_site1591]”, with 6.46.
Take “AAAATATAAAATAATGCACACATAAACAAAAAATCA [CACACA_site8382]”: the “gcPBM binding intensity (ln)” value came out at 10.5.
For the sequence “CAATGTTAATATAATACACACAATATGTATTTGTCT [CACACA_site1162]”, the “gcPBM binding intensity (ln)” value was 6.8.
Then “TTTTTTTTTTTTAATGCACACAATATATAATATGTA [CACACA_site3694]”, with 10.2; and “TTTTCATTTTTCTTTACACACATATATATATATATA [CACACA_site2236]”, with 9.23.
To “TTTTTCTTCTGCATTATGCACACTATAATTCGTTAA [CACACA_site2837]” belongs 10.2; to “TATAAAAAAAAAAAAAGTACTAACTTAAAACAATTT [XGTACX_site7969]”, 5.92.
Then “TTGTGCTTGATATCACGGACAAGCTCATATTATATA [XGTACX_site4553]”, with 6.03; and “TTCCTCTTAATATGTGCACACTAAATTATAACCTAA [CACACA_site5751]”, with 11.3.
For the sequence “TTATATATATATAATACACACATAATAATATATTTA [CACACA_site3038]”, the “gcPBM binding intensity (ln)” value was determined as 6.67.
To “TAATATATATAAACATGTACAAATCAAAAACAAAAG [XGTACX_site4076]” belongs 7.52; to “GTTAGGATAGATTAGACATGCACATAAATGCACTTC [TGCATGCA_site561]”, 10.6; to “ATTAAATGCACATATACACACACCCAATTTTAAGTT [CACACA_site3049]”, 11.3.
As for CTGTACACTTAAACGGTGCAAAAAGAAAAAAAAGAA, the “gcPBM binding intensity (ln)” value was found to be 10.6.
Then “AAAAAAAAAAGACACACACACAAAAAAAGATATATA [CACACA_site6645]”, with 6.58.
For the sequence “TATTTTTAACAGTGCACACATAACTTAATTATATGT [CACACA_site2194]”, the “gcPBM binding intensity (ln)” value is 9.55.
To “TATACATATGTATGCACACATACATACCCATATAAT [CACACA_site5842]” belongs 9.42; to “TTTGTTATATTTAATACACACATATTATAAACACAT [CACACA_site7703]”, 6.88; to “ATATATTATATTATATGTACTTAAAAAAGTGCAAAG [XGTACX_site318]”, 9.16.
Then “ATTGTGCACTTATATGCACACATTTTAGTTTTTTTT [CACACA_site2028]”, with 11.5; and “TATAATGTATGTAGTGCACACCTCTATAATATATTA [CACACA_site8560]”, with 9.5; and “CTCTTGTCATTTTGCACACACACATGGATAGGTTAT [CACACA_site5655]”, with 10.8.
To “TATATATATATATATATTTTAAATGATATAAATGGT [TGCATGCA_negctrl_site152]” belongs 9.23; to “AATATAATATAATGCACACATAAAAAAAAAAAAAAA [CACACA_site304]”, 10.9.
For “CATTAACAAATAAATGCACACATATATATAAATAAT [CACACA_site7892]”, the “gcPBM binding intensity (ln)” value is 9.2.
Then “TATTTTGAAAAAGTTGCACACAAAATTTAAAAAAAA [CACACA_site8470]”, with 9.29.
To “TTATATTATTCGTGTGTGCACGATATTTCATAATTG [GTGCAC_site9767]” belongs 8.92; to “TCTTTTAACACATGTGATATTATTTAATAACAATAA [CACACA_negctrl_site339]”, 6.51; to “AACATTTTAAAACAGACACACACCAAAAAAAAAAAA [CACACA_site257]”, 6.26.
Take “TTTTTACGTAAACAAAATAATTATATAATATTATTT [CACACA_negctrl_site1769]”: the “gcPBM binding intensity (ln)” value is 6.34.
To “TATATATTCATAAAGTGTACATGTTTATATATATAT [XGTACX_site7585]” belongs 8.53.
Then “AACTCATAGCGGTGTGCACACAAAAAATTAAAAAAA [CACACA_site3033]”, with 11; and TATAAGGCAATAATAGTGCACTAAGATATATAATGA, with 10.7.
To “TTTTTTTCTCTCTCTACACACAAGGTTTAATTTAAA [CACACA_site1690]” belongs 6.81; to “AAACAATAAAAGATTACACACATATATAGCATATAT [CACACA_site1698]”, 6.82; to “ATATATATATAAAGTTGTACATTTTTTATTTTTTCA [XGTACX_site7847]”, 8.52.
In the case of “TATAAATTATAAATTGCACACATATTTTTATATTTA [CACACA_site8974]”, the “gcPBM binding intensity (ln)” value amounted to 10.1.
Then “ATGTGATAGAAGTACACACACATATGTATTTATAAT [CACACA_site5075]”, with 6.7; and “GATGTTCATCACTACACACACAAAGAAATATAAATA [CACACA_site7294]”, with 6.57.
To “AATTTTATTACTTTTACACACCTATATATCATTCAT [CACACA_site7525]” belongs 6.91; to “AAAAAAAAGAAAGAAAGTACAAATTATAAAATGAAC [XGTACX_site860]”, 6.62.
To TTTTTAATATATTAGGTGCACAATAATACACTTTAT belongs 10.3; to “ATATAATTACATTGATGTACACGAAATGATTAACAT [XGTACX_site5183]”, 6.43.
As to “TTTTTAAAAAATAAGAAAAAATAAATATATTACAAA [XGTACX_negctrl_site191]”, the “gcPBM binding intensity (ln)” value turned out to be 6.58.
Then “AATGAATCCTTATATACACACATTATTATATTATAT [CACACA_site3108]”, with 7.23; and “GTATGGCGTATCATATGTACTAAAAAAAAATAAAAA [XGTACX_site5101]”, with 6.49.
To “TAATATATGTATTGCACACCTATAACCATTATTTCT [CACACA_site1498]” belongs 10.5; to “TTTATTTTTAACAGTGCACACATAACTTAATTATAT [CACACA_site8681]”, 9.52.
Then “ATTTGTATATACATATGTACACATGTAGGCTCATAA [XGTACX_site1709]”, with 6.92; and “TGTATGTATTAATGCGCACACAAAAAATAACAATAT [CACACA_site1848]”, with 7.88; and “GAATATAATCTGTATTGTACGAAAGTTGAACACTTG [XGTACX_site8895]”, with 6.3.
With “ATATATATTAATTTTGTGCACAAATGGAAATGTTTG [GTGCAC_site9971]”, the “gcPBM binding intensity (ln)” value stood at 10.9.
Then “TTTTTATATTTTTGCACACATTCTTTACTCTTCAAA [CACACA_site2210]”, with 10.4.
Consider “ATTATATATAAACACACACACATGCATGCACATATA [CACACA_site4237]”, for which the “gcPBM binding intensity (ln)” value came out at 10.5.
Then “AATTAAAAAATTTATGCACACTTTAAAAAAAAAAAA [CACACA_site5962]”, with 9.66.
To “AAAAAAAAAAAAAGCACACACACATATGCGTATATA [CACACA_site953]” belongs 6.43; to “TTGTTTTCACCAAATACACACAAGCATACACCCCAT [CACACA_site2717]”, 7.34; to “CATATAAAAATATATGCACACAAATAAAAAATTATA [CACACA_site9210]”, 10.
In the case of “TTTTTTTCTAATTATGCACACATATCAAAATATTCA [CACACA_site8886]”, the “gcPBM binding intensity (ln)” value came out at 10.2.
To “ATATATTTTTAGCACAGTACAATATAATTAAATATA [XGTACX_site6779]” belongs 7.02; to “CTTTTATTGCTCTATATGCACACCTTAATTCTTCAT [CACACA_site2195]”, 10.5; to “TACATATAATATATTGCACACGTCAGAATAATATAG [CACACA_site1744]”, 10.3.
To “TCTTCTTTTTTTTTTTTGTATTATTATAAATATTAT [CACACA_negctrl_site1668]” belongs 6.53; to “ATGTAAAACATAAAATGTACATATTATACAAACTAT [XGTACX_site5797]”, 6.87; to “ATATTATACGCATATGTGCGCATACATTTTTTTGCA [GTGCAC_site9540]”, 7.53.
Then “AAAAATATTAAAAGGCGTACAATACCTGTATGCAAC [XGTACX_site6069]”, with 6.12.
As to “AACAAATGTTAAATGTTTAAGGAGAAAATAAAGACA [CACACA_negctrl_site1163]”, the “gcPBM binding intensity (ln)” value is 6.75.
To “CACAAAAAGAAACACACACACATATATATTTATTAT [CACACA_site3646]” belongs 6.73; to “GAAAACGTTTGAAGTTGTACATATGTATAAAAAGAA [XGTACX_site2304]”, 7.74.
Then “TTTATTATACAAAATTGTACTTTATAATTTTATGTA [XGTACX_site5846]”, with 6.31.
On to “TTATGTTATATATACACACACAAAAGAAAAAAAAAA [CACACA_site2987]”, for which the “gcPBM binding intensity (ln)” value is 6.48.
Then “CACCCGCACGTATTTGCACACATTGCCACGTAATTA [CACACA_site5786]”, with 10.7.
Take “TAAATGTCCTTATTTGCACACACACCCATAAGAAAT [CACACA_site3185]”: the “gcPBM binding intensity (ln)” value amounted to 10.4.
Then “AGTAGTCTGGAGAAAAGTACACAGTATCTGGTAACA [XGTACX_site2034]”, with 6; and “ATAATATTATGTGTGAATATATCTTTAAAAAGGATA [GTGCAC_negctrl_site15]”, with 6.33.

(Values after the supplement of paper PMC11417369.)
